The text below walks through data of PubChem BioAssay AID1508622 (National Center for Advancing Translational Sciences (NCATS), 2021).

Active and inactive are the calls of the source. Entries that show only a call come without a potency. Calls come from the whole dose curve; as a rule, active = well fitted activation curve with a large enough effect; inconclusive = small, poorly fitted or top-dose-only effect; inactive = no such curve, though single readings can be large or run the other way.
Potency is the fitted concentration of half-maximal effect.

This test in a line: Confirmatory qHTS for Identification of Small Molecule Activators of Huntingtin-Antisense Promoter Activity. As to conditions: HEK293 HTT-AS promoter firefly luciferase reporter, 24 h; series mostly up to 57.5 µM. In a few lines:
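Activity normalized between vehicle control (0%) and zero RLU (-100%) from firefly luminescence (Dual-Glo). Compounds, up to 57.5 uM final, incubated 24 h at 37C on HEK293 reporter cells plated 24 h earlier.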
A general note: qHTS replaces the single test concentration by a dilution series.
On to `CCOC(=O)C1=C(CN2CCN(c3ccccc3F)CC2)NC(=O)NC1c1ccc(OC)cc1` (centres undefined), for which the Potency entry was “inactive”. As for `CCOc1ccc(C(=O)N(Cc2cc(OC)c(OC)c(OC)c2)c2ccccn2)cc1`, the Potency result is “inactive”.

`COc1ccccc1CNC(=O)c1oc2ccc(S(=O)(=O)N3CCCCC3)cc2c1C`: the Potency entry was “inactive”. In the case of `CC(C)c1ccc(NC(=O)c2ccc(F)c(S(=O)(=O)N3CCc4ccccc43)c2)cc1`, the Potency entry was “inactive”. For `Cc1ccc(Nc2ccc(N3CCN(C(=O)c4ccc([N+](=O)[O-])cc4Cl)CC3)nn2)cc1` the value was “inactive”. On to `O=C(NCc1cccnc1)C(=O)NCC(c1cccnc1)N1CCN(c2ccccc2F)CC1` (centres undefined), for which the Potency entry was “inactive”. Consider `O=C(Nc1ccc(Cl)c(Cl)c1)N(Cc1c[nH]c2ccccc12)C1CCCCC1`, for which the Potency is 2.39 µM (active).

As for `CN(C)S(=O)(=O)c1ccc(C(=O)NCCSc2c(-c3ccc(Br)cc3)[nH]c3ccccc23)cc1`, the Potency entry was “inactive”. Consider `Cc1ccc(N2CCN(C(=O)c3nn(C)c4c3CS(=O)(=O)c3ccccc3-4)CC2)c(C)c1`, for which the Potency result was “inactive”.

In the case of `COc1cc(CNC(=O)c2ccc3nc(Cc4ccccc4)oc3c2)cc(OC)c1OC`, the Potency entry was “inactive”. For `O=C1CCCc2cc(S(=O)(=O)NCC3CCC(C(=O)Nc4ccc(Cl)cc4)CC3)ccc2N1` (centres undefined), the Potency entry was “inactive”. For the molecule `CN(C)CCNC(=O)C1CCN(Cc2cc3ccccc3n2Cc2ccccc2)CC1`, the Potency entry was “inactive”. For `Cc1cccc(N2CCN(C(=O)C3CCCN(S(=O)(=O)c4ccc5c(c4)oc(=O)n5C)C3)CC2)c1C` (centres undefined), the Potency entry was “inactive”. The entry for `O=C1CCCc2cc(S(=O)(=O)NCC3CCC(C(=O)Nc4ccccc4F)CC3)ccc2N1` (centres undefined) is “inactive”; for `Cc1ccc(C(=O)N2CCc3cc(CNC(=O)CSc4ccccc4)ccc32)cc1` it is “inactive”. As to `CCOC(=O)C1CCCN(C(=O)Cn2c(=O)cc(C)c3c(C)nn(C)c32)C1` (centres undefined), the Potency entry is “inactive”. As for `O=C(Nc1ccc2c(c1)CCCN2C(=O)c1cccs1)c1cccc(C(F)(F)F)c1`, the Potency entry is “inactive”. For the molecule `CCOc1ccc(CCNC(=O)CSCc2nc(-c3cccc(C)c3)oc2C)cc1OCC`, the Potency result is “inactive”. Take `CCn1c(SCc2cccc(Br)c2)nnc1-c1nonc1NC(C)=O`: the Potency result is “inactive”. Take `COc1ccc(NC(=O)CSc2oc(-c3cccs3)nc2S(=O)(=O)c2ccccc2)c(OC)c1`: the Potency entry is “inactive”. For the molecule `CC1Cc2cc(S(=O)(=O)NCc3ccccc3)ccc2N1C(=O)C1CCC1` (centres undefined), the Potency result is “inactive”. The entry for `Cc1cccc(N2CCN(S(=O)(=O)c3ccc4c(c3)C(C(C)C)C(=O)N4)CC2)c1C` (centres undefined) is “inactive”; for `COc1cccc(C(=O)Nc2ccc(S(=O)(=O)N(Cc3ccccc3)c3ccccc3)cc2)c1` it is “inactive”; for `COc1ccc(NC(=O)Cc2csc(COc3cccc(C)c3)n2)cc1OC` it is “inactive”. `CCOC(=O)Cc1ccc(NC(=O)N(Cc2ccc(CC)cc2)Cc2cn[nH]c2-c2ccc(OC)cc2)cc1`: the Potency entry is “inactive”.

Take `CCCc1cc(N2CCN(c3ccccc3)CC2)n2cnnc2n1`: the Potency entry is “inactive”.

Turning to `COc1cc(OC)c(N(C)C(=O)c2cn(C3CCCC3)c(=O)c3c2c2ccccc2n3C)cc1Cl`, the Potency result was “inactive”.

As to `CC(C)(C)c1ccc(C(=O)Nc2ccc3c(c2)CCCN3C(=O)c2cccs2)cc1`, the Potency entry is “inactive”. For `C1=CCOCc2cc(ccc2OCCN2CCCC2)Nc2nccc(n2)-c2cccc(c2)OCC1`, the Potency result was “inactive”. Consider `Cc1ccc(C)c(OCCCC(C)(C)C(=O)O)c1`, for which the Potency result was “inactive”. For `O=C(CCNS(=O)(=O)c1ccc2c(c1)CCN2C(=O)C1CC1)N1CCN(c2ccc(F)cc2)CC1`, the Potency entry is “inactive”.

Turning to `COc1ccc(C(=O)Oc2c(Sc3ccccc3)c(C)nn2-c2ccccc2)c(OC)c1`, the Potency result was “inactive”. As for `CCc1ccc(NC(=O)c2ccc(F)c(S(=O)(=O)N3CCC4(CC3)OCCO4)c2)cc1`, the Potency result was “inactive”. The entry for `Cc1ccc2nc(CSc3nnc(NC(=O)COc4ccccc4)s3)cc(=O)n2c1` is “inactive”; for `Cc1ccc(CNS(=O)(=O)c2ccc(N3CCCCS3(=O)=O)cc2)cc1` it is “inactive”. For `Cc1ccccc1Cn1c(=O)n(Cc2ccco2)c(=O)c2oc3ccccc3c21` the value was “inactive”. `CCc1ccc2oc(C(=O)NCCc3ccc(OC)c(OC)c3)cc(=O)c2c1`: the Potency result is “inactive”. In the case of `CCC(C(=O)NCCc1cc(OC)ccc1OC)n1nc(C)c2c(C)n(-c3ccccc3)nc2c1=O` (centres undefined), the Potency entry was “inactive”. Take `O=C(CSc1nccn1Cc1ccco1)Nc1cc(C(F)(F)F)ccc1Cl`: the Potency result is “inactive”.
